Reference: PubChem BioAssay (NCATS)
Results filed as inconclusive are left out. Calls of active or inactive are those of the source. Calls follow the shape of the dose curve; as a rule, active = well fitted curve in the direction sought with a large enough effect; inconclusive = small, poorly fitted or top-dose-only effect, or another doubt; inactive = no such curve, though single readings can be large; an effect the other way counts as inactive or inconclusive.

Columns and labels:
[1] = target: Cellular tumor antigen p53 (Homo sapiens) (UniProt P04637); assay: Primary qHTS for small molecule compounds that upregulate eGFP-tagged delta133p53alpha (in N-terminal) cells. (AID 2060322); settings: NCI-H358 eGFP-delta133p53alpha fluorescence, 24 h; activation: active compounds read high;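 also: series mostly up to about 56 µM; 0% = DMSO vehicle and 100% = reference activator; nearly all actives have a fitted effect of over 75% in size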
Chain of Cellular tumor antigen p53 (Homo sapiens) (P04637 whole entry, looked up): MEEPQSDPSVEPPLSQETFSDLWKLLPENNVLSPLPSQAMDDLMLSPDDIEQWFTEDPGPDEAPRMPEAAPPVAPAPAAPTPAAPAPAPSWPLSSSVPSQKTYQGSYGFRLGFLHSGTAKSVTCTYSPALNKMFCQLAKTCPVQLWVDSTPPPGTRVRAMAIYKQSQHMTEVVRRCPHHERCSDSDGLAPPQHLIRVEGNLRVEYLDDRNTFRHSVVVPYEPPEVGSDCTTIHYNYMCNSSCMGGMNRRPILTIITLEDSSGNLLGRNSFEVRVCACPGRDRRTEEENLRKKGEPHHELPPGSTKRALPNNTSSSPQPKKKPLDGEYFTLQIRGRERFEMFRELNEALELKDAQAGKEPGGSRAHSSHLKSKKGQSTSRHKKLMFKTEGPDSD
Method in brief: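 NCI-H358 cells pre-induced 24 h with 10 ng/ml doxycycline to express N-terminal eGFP-delta133p53alpha, then dosed 24 h at 37C without doxycycline; fixed, Hoechst-stained, GFP intensity by laser scanning cytometry, normalized to DMSO (0%) and 57.5 uM 5-azacytidine (100%).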

[2] = target: Aldehyde dehydrogenase, mitochondrial (Homo sapiens) (UniProt P05091); assay: qHTS for Inhibitors of the Aldehyde Dehydrogenase Family (ALDH2) Primary screen (AID 2061308);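 also: plate controls were vehicle for no effect and reference inhibitor for full effect; nearly all actives have a fitted effect of over 55% in size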
[3] = target: Retinaldehyde dehydrogenase 3 (Homo sapiens) (UniProt P47895); assay: qHTS for Inhibitors of the Aldehyde Dehydrogenase Family (ALDH1A3) Primary screen (AID 2061315);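 also: plate controls were DMSO vehicle for no effect and reference inhibitor for full effect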

CC(=O)OC1C(O)CC2(C)C(CCC3(C)C2CC=C2C4C5(CCC(CO[C@@H]6O[C@H](CO)[C@@H](O)[C@H](O)[C@H]6O)(OC5=O)C4(C)O)C(O)CC23C)C1(C)C (some centres undefined)
inactive: activation [1] -11.5% | Potency [2] | Potency [3]

COc1cc2c(c(O)c1OC/C=C(\C)CC/C=C(/C)CCC=C(C)C)CN(C(CCC(=O)O)C(=O)O)C2=O (centres undefined)
inactive: activation [1] -30.5% | Potency [2] | Potency [3]

COc1c(N2CC3CCCNC3C2)c(F)cc2c(=O)c(C(=O)O)cn(C3CC3)c12 (centres undefined)
inactive: activation [1] 3.34% | Potency [2] | Potency [3]
